Screening results as filed in PubChem.
ATXN2 expr inh: ATXN2 expression inhibition | AID 1745845 | Potency, µM (doses to about 57 µM), for the others: at the top dose activity change, negative = inhibition, usual class: inhibitors | 0.72% of 360,000 active | HEK-293 ATXN2-luciferase reporter, luminescence, 24 h; also: potency is read from the fitted curve at half-maximal effect; % is scaled to controls: 0 for no effect and ±100 for the full control effect; nearly all actives have a fitted effect of over 55% in size
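ATXN2-luciferase reporter cells (luciferase flanked by upstream and downstream ATXN2 gene portions) were treated 24 h at 37 °C with compounds at up to 57 uM. SteadyGlo luminescence gave expression; GF-AFC fluorescence gave viability.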
ATXN viability: reduces viability in counter-screen for ATXN expression inhibitors. AID 651635. Potency, µM (titrated, usually from 56.7 µM), hits mostly cytotoxic. 0.49% of 400,000 active. S2 cells (HEK-293 line with an ATXN2-luciferase reporter) viability, CellTiter-Fluor protease fluorescence, 24 h; also: potency is read from the fitted curve at half-maximal effect; nearly all actives have a fitted effect of over 40% in size
IL-1B inflam inh: inflammasome signaling inhibition, IL-1 beta readout | THP-1 LPS/ATP IL-1B secretion, AlphaLISA, 16 h; hits give low values | activity change, % at 57.5 µM | 4.7% of 360,000 active | AID 743279; in the data active = activity change below about -50%; inconclusive = mostly about -30% to -49%; also: % is scaled to controls: 0 for no effect and ±100 for the full control effect
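THP-1 cells pretreated 1 hr with compounds (up to 57.5 uM final), then stimulated with LPS (250 ng/mL final) plus ATP (1.25 mM final); secreted IL-1B measured by AlphaLISA after 16 hr, decreased signal indicating inhibition.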
HepG2 tox-1: kills HepG2 cells in TGF-b inhibitor counter-screen; HepG2 CAGA-GFP viability, ATP luminescence, 18 h; Potency, µM (top dose mostly 46.1 µM), without a hit: top-dose activity change, negative = cytotoxicity, actives largely listed as cytotoxic; 0.76% of 410,000 active; AID 588856; also: potency is read from the fitted curve at half-maximal effect
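HepG2 CAGA-GFP cells (1000/well, DMEM with 1% FBS) received compound, then TGF-beta at 500 pg/mL final, and were incubated 18 hours at 37 degrees C. Viability was read by CellTiter-Glo luminescence. Media-only wells were set as complete cell-killing and DMSO as no toxicity.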
TGFb inhibitor: blocks TGF-b signaling. HepG2 CAGA-GFP TGF-b/SMAD3 reporter, GFP fluorescence, 18 h; TGF-beta stimulated, 500 pg/mL final. Potency, µM (top dose mostly 46.1 µM), inactives show at the highest dose activity, negative = inhibition, actives largely listed as inhibitors. 1.2% of 410,000 active. AID 588855; also: potency is read from the fitted curve at half-maximal effect; % is scaled to controls: 0 for no effect and ±100 for the full control effect; nearly all actives have a fitted effect of over 65% in size
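Inhibition of TGF-beta-driven CAGA-GFP reporter expression in HEPG2 cells is measured by cellular GFP fluorescence after 18 h stimulation with 500 pg/mL recombinant TGF-beta in 1% FBS medium at 37 degrees C.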
TGFb confirm: TGF-b pathway inhibition, cherry-pick retest | shares compounds with TGFb inhibitor | HepG2 CAGA-GFP TGF-b reporter, GFP fluorescence, 18 h; cells stimulated with TGF-beta, 500 pg/mL | Potency, µM (series often up to 46.1 µM), without a hit: at the highest dose activity, negative = inhibition, actives largely listed as inhibitors | 63% of 1,600 active | AID 720534; also: potency is read from the fitted curve at half-maximal effect; % is scaled to controls: 0 for no effect and ±100 for the full control effect; nearly all actives have a fitted effect of over 65% in size
HepG2 tox-2: HepG2 cytotoxicity, TGF-b inhibitor counterscreen; AID 720535; shares compounds with TGFb inhibitor; Potency, µM (top dose mostly 46.1 µM), for the others: top-dose activity, negative = cytotoxicity, actives largely listed as inhibitors; 27% of 1,600 active; HepG2 CAGA-GFP viability, ATP luminescence, 18 h; cells stimulated with TGF-beta, 500 pg/mL; also: potency is read from the fitted curve at half-maximal effect; % is scaled to controls: 0 for no effect and ±100 for the full control effect; nearly all actives have a fitted effect of over 70% in size
TGFb CCL64 inh: TGF-b inhibition, CCL64 orthogonal assay; shares compounds with TGFb inhibitor; CCL64 CAGA-GFP reporter, TGF-b stimulated, GFP fluorescence, 18 h; Potency, µM (highest dose often 46.1 µM), without a hit: top-dose activity, negative = inhibition, usual class: inhibitors; 41% of 1,600 active; AID 720536; also: potency is read from the fitted curve at half-maximal effect; nearly all actives have a fitted effect of over 65% in size
COP TGFb inh: blocks TGF-b signaling in HepG2 COP reporter; shares compounds with TGFb inhibitor; HepG2 COP-GFP TGF-b reporter, GFP fluorescence, 18 h; cells stimulated by added recombinant TGF-beta; Potency, µM (top dose mostly 46.1 µM), inactives show at the top dose activity, negative = inhibition, hits mostly inhibitors; 3% of 1,600 active; also: potency is read from the fitted curve at half-maximal effect; nearly all actives have a fitted effect of over 70% in size
An asterisk follows results filed as active; i = inactive; ? = inconclusive; / = no result shown. Hits are enriched below; roughly 5.7% of the tested compounds scored in any of these assays. Unless noted, calls follow the shape of the dose curve; as a rule, active = well fitted curve in the direction sought with a large enough effect; inconclusive = small, poorly fitted or top-dose-only effect, or another doubt; inactive = no such curve, though single readings can be large; an effect the other way counts as inactive or inconclusive.

SMILES | ATXN2 expr inh | ATXN viability | IL-1B inflam inh | HepG2 tox-1 | TGFb inhibitor | TGFb confirm | HepG2 tox-2 | TGFb CCL64 inh | COP TGFb inh
CCOC(=O)CCc1ccc(NC(=O)/C=C/c2ccc([N+](=O)[O-])o2)cc1 | ? | 8.4µM* | -80* | 10µM* | 4.5µM* | 9.2µM* | 13µM* | ? | -31%
CCOc1ccc(N2CC(c3nc4ccccc4n3Cc3cccc(C)c3)CC2=O)cc1 (centres undefined) | ? | ? | / | -32% | ? | / | / | / | /
Cc1cc(NC(=O)c2ccc([N+](=O)[O-])o2)ccc1NC(=O)c1ccco1 | -8% | ? | -92* | -108% | 7.1µM* | 4.1µM* | 21µM* | ? | -50%
COc1ccc(-c2cc(N)n(S(=O)(=O)c3c(F)c(F)c(F)c(F)c3F)n2)cc1OC | 7.9µM* | 10µM* | -87* | 8.9µM* | 4µM* | 2.6µM* | 8.2µM* | 2.9µM* | ?
COc1ccc(Cc2c(-c3ccccc3)nc3ccc(Br)cn23)c(C)c1 | -35% | ? | 28 | -19% | 10µM* | ? | ? | ? | 51%
C[C@@H](C(=O)NCCc1ccccc1F)N1C(=O)N2CCc3c([nH]c4ccccc34)[C@@]2(C)C1=O | -7% | ? | -10 | -29% | ? | / | / | / | /
CC1(C)CC(=O)c2cc(C(=O)Nc3ccccc3)c(=O)[nH]c2C1 | / | / | / | 1% | 28% | / | / | / | /
COc1ccc(C(=O)Nc2ccc3oc(Cc4ccc(Cl)cc4)nc3c2)cc1OC | ? | ? | 7 | -23% | 16µM* | ? | -18% | 13% | 0%
CN(C)c1cc2c(cc1NC(=O)c1ccc(F)cc1)n(C)c(=O)n2C | / | / | / | -5% | -11% | / | / | / | /
COC(=O)c1c(NC(NC(=O)C(C)(C)C)C(Cl)(Cl)Cl)sc2c1CCC2 (centres undefined) | -6% | i | 44 | -2% | 13µM* | 9.2µM* | ? | ? | 53%
CCCCCOC(=O)Nc1nc(=O)n([C@@H]2O[C@H](C)[C@@H](O)C2O)cc1F (some centres undefined) | -10% | / | / | / | / | / | / | / | /
COc1cc(O)c(C(CC(=O)N2CCCC2)c2cc(OC)c(OC)c(OC)c2)c(OC)c1 (centres undefined) | 9% | i | 1 | 19% | 31% | 5% | 1% | -13% | -7%
O=c1c2ccccc2sn1-c1ccc(S(=O)(=O)N2CCOCC2)cc1 | / | / | / | -20% | -26% | / | / | / | /
NC(=O)[C@@H]1CCCN1C(=O)CCN1Cc2ccccc2OC(c2ccccc2F)C1 (some centres undefined) | / | i | / | / | / | / | / | / | /
CN1/C(=C/C(=S)NC(=O)C2(C)CC2(Cl)Cl)C(C)(C)c2ccccc21 (centres undefined) | -21% | ? | -13 | -5% | -18% | / | / | / | /
Nc1nnnn1/N=C/C(Br)=C/c1ccccc1 | 25µM* | 14µM* | -93* | -30% | 3.5µM* | ? | ? | ? | 34%
COc1ccc(S(=O)(=O)Nc2cc(Sc3ncn[nH]3)c(O)c3ccccc23)cc1 | / | / | / | 3.5µM* | 3.2µM* | 12µM* | ? | 2.6µM* | ?
Cc1ccc(OCCNC(=O)/C=C/c2ccc([N+](=O)[O-])cc2)cc1C | -7% | i | ? | 0% | ? | -23% | -2% | -9% | 2%
CCCn1cc(S(=O)(=O)c2cccc(Cl)c2)c(=O)c2cc(F)c(N3CCOCC3)cc21 | / | / | / | -2% | ? | / | / | / | /
CCC(CC)C(=O)N1CCc2cc(OC)c(OC)cc2C1COc1ccc2c(C)cc(=O)oc2c1 (centres undefined) | 3% | i | / | -39% | ? | / | / | / | /
CC(C)C(=O)N1CCN(c2ccc(NC(=O)c3ccc([N+](=O)[O-])o3)cc2)CC1 | 15% | i | -104* | -37% | ? | 5.8µM* | 10µM* | ? | -22%
Cc1cc(C(=O)N/N=C/c2ccc(C)s2)n[nH]1 | 29% | i | -9 | -2% | -2% | / | / | / | /
O=C(Nc1nc(-c2ccccn2)cs1)c1ccc([N+](=O)[O-])o1 | ? | ? | 41 | -58% | 8.9µM* | 15µM* | 16µM* | ? | 17%
CSc1ccccc1NC(=O)C(C)N(C)CC(=O)N1CCN(Cc2ccccc2)CC1 (centres undefined) | -18% | i | 2 | 1% | ? | ? | 0% | 5% | 4%
CCc1ccc(NC(=O)c2sc(-n3nc(C)c(Cc4ccc(OC)cc4)c3C)nc2C)cc1 | / | / | / | 2% | -8% | / | / | / | /
SMILES | ATXN2 expr inh | ATXN viability | IL-1B inflam inh | HepG2 tox-1 | TGFb inhibitor | TGFb confirm | HepG2 tox-2 | TGFb CCL64 inh | COP TGFb inh
O=c1[nH]/c(=C/c2ccc3c(c2)OCO3)c(=O)[nH]/c1=C/c1ccc2c(c1)OCO2 | / | / | / | -36% | 5% | / | / | / | /
COc1cc(C2NC(=O)c3ccccc3O2)cc(OC)c1OC (centres undefined) | 16% | i | 20 | -3% | 5% | / | / | / | /
CCNc1nc(N)c(C(=O)c2ccc(Cl)s2)s1 | 43% | i | -96* | -1% | 13µM* | 6.5µM* | ? | ? | 15%
O=C(CNC(=S)N(Cc1ccccc1)Cc1ccccc1F)NCc1ccc(Cl)cc1 | -29% | i | -83* | 0% | 13µM* | 13µM* | ? | ? | 17%
Cc1c(Cl)ccc2sc(N3CCN(C(=O)c4ccco4)CC3)nc12 | ? | ? | / | -50% | ? | / | / | / | /
O=C(Nc1cccc(Cl)c1)Nc1nnc(-c2ccncc2)s1 | ? | / | 9 | -45% | 7.9µM* | 10µM* | ? | 6.5µM* | 64%
CC(=Nc1ccccc1)C1=C(O)C(Cc2ccccc2)NC1=O (centres undefined) | 21% | ? | 24 | 1% | ? | ? | -7% | 3.3µM* | -17%
CCC(=O)N1CCC2(CC1)Oc1ccc(F)cc1C(=O)C21CC(c2ccc(Cl)cc2)=NO1 (centres undefined) | -15% | ? | ? | -19% | -1% | / | / | / | /
CCC(=O)Nc1cc(SCCO)cc([N+](=O)[O-])c1 | 2% | i | -6 | 0% | 0% | / | / | / | /
Cc1oc(-c2ccccc2NC(=O)c2ccccn2)nc1CNC(=O)c1cccc(C#CC(C)(C)O)c1 | / | i | / | / | / | / | / | / | /
